Results reported in PubChem BioAssay.
A number with no mark means an inactive call. Activity calls are given as the source filed them. No stated cut-off is given here; in the data, active means fold change permeability below about 0.7 or above about 1.3; inactive means in between.

test: compounds altering in vitro BBB leakiness – cell-based, FITC-avidin fluorescence, HTS, primary screen (AID 1963498); conditions: brain endothelial barrier, actives lie on both sides; further: test concentration not given here

| SMILES | fold change permeability |
| --- | --- |
| Nc1ccc2c3c(cccc13)C(=O)NC2=O | 2.8 (active) |
| Cc1cn[nH]c1 | 0.8 |
| CCCCCN(CCCCC)C(=O)C(CCC(=O)O)NC(=O)c1ccc(Cl)c(Cl)c1 (centres undefined) | 1.4 (active) |
| COc1cc2nc(N3CCN(C(=O)C4COc5ccccc5O4)CC3)nc(N)c2cc1OC (centres undefined) | 1.4 (active) |
| O=C1NC(c2cccc([N+](=O)[O-])c2)=CCN1c1ccccc1O | 0.9 |
| Cn1c(=O)c2[nH]c(-c3ccccc3)nc2n(C)c1=O | 1.1 |
| CCN(Cc1ccncc1)C(=O)C(CO)c1ccccc1 (centres undefined) | 1.6 (active) |
| Cc1ccc(=O)n(-c2ccccc2)c1 | 1 |
| C[C@H]1c2cccc(O)c2C(O)=C2C(=O)[C@]3(O)C(O)=C(C(N)=O)C(=O)[C@@H](N(C)C)[C@@H]3[C@@H](O)[C@@H]21 | 0.9 |
| CCOC(=O)COc1ccc2c(c1)C[C@@H](NC[C@H](O)c1cccc(Cl)c1)CC2 | 1.1 |
| O=c1c2ccccc2[nH]c(=S)n1CCN1CCC(=C(c2ccc(F)cc2)c2ccc(F)cc2)CC1 | 1.6 (active) |
| CC(C)C(=O)Nc1ccc([N+](=O)[O-])c(C(F)(F)F)c1 | 1.2 |
| O=c1ccn([C@@H]2O[C@H](COP(=O)(O)OP(=O)(O)O)[C@@H](O)[C@H]2O)c(=O)[nH]1 | 0.8 |
| CC(C)[C@H]1C(=O)N[C@@H](CCCN=C(N)N)C(=O)NCC(=O)N[C@@H](CC(=O)O)C(=O)N[C@H](Cc2ccccc2)C(=O)N1C | 1.2 |
| Fc1ccc(NC(=S)NCCCn2ccnc2)c(F)c1 | 0.9 |
| CN[C@H](CC(C)C)C(=O)N[C@H]1C(=O)N[C@@H](CC(N)=O)C(=O)N[C@H]2C(=O)N[C@H]3C(=O)N[C@H](C(=O)N[C@H](C(=O)O)c4cc(O)cc(O)c4-c4cc3ccc4O)[C@H](O)c3ccc(c(Cl)c3)Oc3cc2cc(c3O[C@@H]2O[C@H](CO)[C@@H](O)[C@H](O)[C@H]2O[C@H]2C[C@](C)(N)[C@H](O)[C@H](C)O2)Oc2ccc(cc2Cl)[C@H]1O | 1.6 (active) |
| C=C(Cc1ccccc1Cl)C(=O)OCC | 1 |
| CCNC(=O)[C@H]1O[C@@H](n2cnc3c(N)nc(NCCc4ccc(CCC(=O)O)cc4)nc32)C(O)[C@H]1O (some centres undefined) | 1.1 |
| N=S(=O)(O)Cc1noc2ccccc12 | 1.9 (active) |
| Nc1ncnc2c1nc(Br)n2C1OC2COP(=O)(O)O[C@@H]2C1O (some centres undefined) | 1 |
| CC(C)c1cccc(C(C)C)c1N1C(=O)c2ccc(O)cc2C1=O | 1.6 (active) |
| Oc1ccccc1O | 0.9 |
| C[N+](C)(C)CCO | 1 |
| CN(C)c1ccc(NCc2ccccn2)cc1 | 1.5 (active) |
